This is a sample that favours compounds with a hit; in the whole collection about 1.7% have one here.
Vif inh – blocks HIV Vif function; HEK293T cells, Vif self-association by quenched fluorescence, imaging, 24 h; inhibition, % at 7.49 µM; 0.35% of 340,000 active; AID 602346; in the data active = inhibition above about 50%, passing the limit was not always enough; inconclusive = no clear call, values can overlap the other calls; inactive = below about 31%
CFTR F508del cor – CFTR F508del correction in bronchial cells | 0.36% of 350,000 active | activity (quench increase), % at 7.58 µM | CFBE cells, YFP halide quenching; stimulated with forskolin plus potentiator P3; % fluorescence drop versus neutral controls;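 active = mean added fluorescence quench of at least 8% versus neutral control, with both replicates also reaching 8%; inconclusive = only one of the mean or replicate conditions met; inactive = mean below 8% and not both replicates reaching 8%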;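 also: cells transiently co-express mutant CFTR-F508del with the halide-sensitive YFP; corrector assay measuring rescue of mutant channel to the surface after 24 h compound exposure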
FGF22 binding-1 – binders of recombinant human FGF22 by thermal shift; activity (Tm shift, normalised), % at 9.99 µM; SYPRO orange fluorescence; percent of sucrose octasulfate shift, DMSO zero; 1.5% of 340,000 active; AID 651658; Q9HCT0;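 active = mean Tm shift, scaled 0 neutral to 100 positive control, at about 1.3% or above, every replicate too, limit read from the data; inconclusive = no clear call, values can overlap the other calls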
Target sequence (Q9HCT0 whole entry, looked up): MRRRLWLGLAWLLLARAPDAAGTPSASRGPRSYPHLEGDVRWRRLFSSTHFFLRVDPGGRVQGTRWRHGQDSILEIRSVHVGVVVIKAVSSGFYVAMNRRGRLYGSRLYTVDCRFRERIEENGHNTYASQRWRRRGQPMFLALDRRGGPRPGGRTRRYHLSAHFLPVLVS
FGF22 binding-2 – binders of human FGF22 by thermal shift; shares compounds with FGF22 binding-1; recombinant FGF22 thermal shift, SYPRO orange fluorescence; thermal shift activity, °C (ΔTm) at 38 µM; 2% of 1,000 active; AID 720646;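 active = fitted rise in melting shift crosses a set limit at or below the top valid dose tested; inconclusive = flat fit at mid-level activity, or a poor quality fit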
TSA no protein – compound-only SYPRO artifact for FGF22 binders; 2% of 1,000 active; AID 743019; compound-only SYPRO orange thermal shift counter-screen, no protein; shares compounds with FGF22 binding-1; AC50, µM (series often up to 38 µM);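 active = rising signal whose fitted curve reaches the 0.54 level within the top valid dose, showing a melting point, actives reach about 13 µM in these data; inactive = the rest, including activity in the opposite direction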; also: value is where the raw curve crosses a fixed level and not half-maximal
* hit, by the source's call; i = inactive; ? = inconclusive; . = not tested or not shown; [ ] = remark or other dose.

SMILES	Vif inh	CFTR F508del cor	FGF22 binding-1	FGF22 binding-2	TSA no protein
C[C@@H]1CN([C@@H](C)CO)C(=O)c2cc(-c3ccccc3)cnc2O[C@H]1CN(C)C(=O)Cc1ccccc1	.	0	0	.	.
CCC1CCCCN1C(=O)CCNC(=O)Cn1cnc2ccccc2c1=O (configuration not stated)	-5	-2	1.4*	-0.036	i
O=C(O)CSc1nnc(C2CC2)n1-c1ccccc1	6	.	.	.	.
CC(=O)Cc1nsc(Nc2ccc(F)cc2)n1	3	-1	0	.	.
Cc1ccc(Nc2cc(=O)[nH]c(=O)[nH]2)cc1C	57*	1	42	.	.
CCOc1ccc(S(=O)(=O)Nc2nc3ccccc3nc2-n2ccc(=NC(=O)c3cccs3)cc2)cc1	21	-3	.	.	.
COc1c(O)ccc(/C=C(\C#N)c2nc3ccccc3[nH]2)c1[N+](=O)[O-]	-18	.	1.4*	-0.11	i
C[C@@H]1CN([C@H](C)CO)C(=O)c2cc(NS(=O)(=O)c3ccccc3)ccc2O[C@@H](C)CCCCO[C@@H]1CN(C)Cc1ccncc1	.	4	1	.	.
C[C@@H]1CN([C@@H](C)CO)C(=O)c2cc(NC(=O)Nc3ccccc3)ccc2O[C@@H](C)CCCCO[C@H]1CN(C)Cc1ccc(C(F)(F)F)cc1	.	1	0	.	.
CC(C)NC(=O)N(C)C[C@H]1Oc2ccc(NC(=O)Cc3ccccc3)cc2CC(=O)N([C@H](C)CO)C[C@@H]1C	.	0	0	.	.
C[C@@H]1CN([C@@H](C)CO)C(=O)c2cc(NS(=O)(=O)c3ccc(F)cc3)ccc2O[C@H]1CN(C)CC1CC1	.	0	1	.	.
C[C@H]1CN([C@@H](C)CO)C(=O)c2cccc(NC(=O)Nc3ccc4c(c3)OCO4)c2O[C@H]1CN(C)Cc1ccncc1	.	-2	0	.	.
O=C(C[C@H]1CC[C@H]2[C@@H](COC[C@@H](O)CN2Cc2ccc(F)cc2)O1)NCCc1ccccc1	.	-1	0	.	.
C[C@@H]1CN([C@H](C)CO)C(=O)Cc2cc(NC(=O)NC3CCCCC3)ccc2O[C@H]1CN(C)Cc1ccccc1	.	0	-1	.	.
CC(=O)Nc1ccc2c(c1)C(=O)N(C)[C@H]1CC[C@H](CC(=O)NCc3ccc4c(c3)OCO4)O[C@@H]1CO2	.	1	0	.	.
COc1cccc(C#Cc2ccc([C@H]3[C@@H](CO)N4C(=O)CN(C(=O)c5ccccc5)C[C@@H]34)cc2)c1	.	3	1.4*	0.001[42 µM]	i
COCC(=O)N1CC2(C1)[C@H](c1ccc(-c3cccc(C)c3)cc1)[C@H](CO)N2C(=O)C1CC1	.	1	1.5*	0.062[42 µM]	i
CC(=O)Nc1ccc(S(=O)(=O)Nc2nc3ccccc3nc2Nc2cccc(S(N)(=O)=O)c2)cc1	8	-3	2.0*	0.011	i
COc1cc(OC)cc(C(=O)NNC(=O)c2ccccn2)c1	-8	2	0	.	.
Cc1nn(-c2ccccc2)c(N)c1C1(O)C(=O)N(C(C)C)c2ccccc21 (configuration not stated)	-3	.	0	.	.
O=C(c1cc2ccccc2oc1=O)N1CCCN(C(=O)c2cc3ccccc3oc2=O)CC1	-2	-1	0	.	.
O=C(Nc1ccc(F)cc1)N[C@@H]1CC[C@@H](CCn2cc(-c3ccccc3F)nn2)O[C@@H]1CO	.	1	1	.	.
CCNC(=O)C[C@@H]1CC[C@@H]2[C@@H](COc3ccc(NC(=O)c4cccc(OC)c4)cc3C(=O)N2C)O1	.	0	0	.	.
CN1[C@@H]2c3ccc(-c4cccnc4)c(=O)n3C[C@@H]2[C@@H](CO)[C@@H]1C(=O)NC1Cc2ccccc2C1	.	0	0	.	.
O=C(/C=C/c1cccc(C(F)(F)F)c1)Nc1cccc(C(F)(F)F)c1	-1	.	.	.	.
SMILES	Vif inh	CFTR F508del cor	FGF22 binding-1	FGF22 binding-2	TSA no protein
Oc1ccc(-c2nnc(Nc3cccc(O)c3)c3ccccc23)cc1	6	0	1.9*	-0.14	i
c1ccc2c(-c3c[nH]c4ccccc34)c3ccccc3nc2c1	-6	.	.	.	.
C[C@H](CO)N1C[C@H](C)[C@H](CN(C)Cc2ccc3c(c2)OCO3)Oc2ccc(NC(=O)Nc3ccc(C(F)(F)F)cc3)cc2CC1=O	.	0	0	.	.
C[C@H]1CCCCO[C@H](CN(C)C(=O)NC2CCCCC2)[C@@H](C)CN([C@@H](C)CO)C(=O)c2cc(NS(=O)(=O)c3ccc(Cl)cc3)ccc2O1	.	2	0	.	.
CCN1CCc2c(sc(NC(=O)c3ccc(S(=O)(=O)N(CC)c4ccccc4)cc3)c2C(N)=O)C1	i	1	28*	0.017	i
C[C@@H]1CN([C@@H](C)CO)C(=O)c2cccc(NS(=O)(=O)c3ccc(F)cc3)c2O[C@@H]1CN(C)C(=O)Nc1ccccc1	.	1	0	.	.
COc1ccc(/C=N/N2C(C)CCCC2C)cc1OC (configuration not stated)	8	-1	38*	-0.091	i
C[C@@H]1CN([C@@H](C)CO)S(=O)(=O)c2ccc(C3=CCCC3)cc2O[C@@H]1CN(C)C(=O)Nc1ccc2c(c1)OCO2	.	1	2.0*	-0.042[42 µM]	i
COc1cc(/C=N/NC(=O)c2[nH]nc3c2CCc2ccccc2-3)ccc1O	-14	-4	1.7*	0.68	i
CCCN1C(=O)C(O)(c2c(C)[nH]c3ccccc23)c2ccccc21 (configuration not stated)	0	1	0	.	.
COc1ccc(NC(=O)Nc2ccc3c(c2)C(=O)N([C@H](C)CO)C[C@H](C)[C@@H](CN(C)C(=O)C2CCCCC2)OCCCC[C@@H](C)O3)cc1	.	0	0	.	.
CCNC(=O)C[C@H]1CC[C@@H]2[C@H](COc3ccc(NC(=O)Nc4ccccc4Cl)cc3C(=O)N2C)O1	.	0	0	.	.
COC(=O)N1C(=O)[C@@](c2ccc(OC)cc2)(C(C)C)N1C(=O)OC	11	.	.	.	.
COCC(=O)Nc1ccc2c(c1)[C@H]1C[C@@H](CC(=O)NCCN3CCCCC3)O[C@@H](CO)[C@H]1O2	.	-4	1	.	.
CCn1ccnc1CN1CCC(CO)(CCOc2ccccc2)CC1	32	-1	.	.	.
CC1C=NC(S(=O)(=O)N2CC[C@@H]3[C@@H](CO)N(C)c4ccc(-c5ccc(F)cc5)cc4[C@@H]32)=N1 (some centres not stated)	.	1	2.0*	.	i
C[C@H]1CN([C@@H](C)CO)C(=O)c2cc(NS(=O)(=O)c3cn(C)cn3)ccc2O[C@H]1CN(C)Cc1ccccc1	.	-2	24*	-0.038	i
COc1ccc(S(=O)(=O)N(C)C[C@H]2Oc3c(NS(=O)(=O)c4cn(C)cn4)cccc3C(=O)N([C@@H](C)CO)C[C@@H]2C)cc1	.	1	0	.	.
C[C@H](CO)N1C[C@H](C)[C@H](CN(C)C)Oc2ccc(NC(=O)C3CC3)cc2C1=O	.	2	0	.	.
COc1ccc([N+](=O)[O-])cc1/C=N/Nc1nn[nH]n1	0	-3	1.5*	-0.04	i

High-throughput results: PubChem, Broad Institute
